SMILES strings stand for the structures. Some compounds were tested as several samples or in several runs, with calls that do not always agree. The source made the active and inactive calls. The calls were made as follows: active = hit-call score of the fitted dose curve at least 0.9, where 1 is the maximum; inactive = score below 0.9.

The experiment in a line: ATG_SREBP_CIS: Attagene CIS-FACTORIAL HepG2 Assay for human Sterol Regulatory Element Binding (SREBP) (AID 2282962). To be noted: HepG2 Attagene cis-factorial SREBP reporter, mRNA; actives raise or lower the signal. The method, then: ATG_CIS is a cell-based, multiplexed-readout assay that uses HepG2, a human liver cell line, with measurements taken at 24 hours after chemical dosing in a 24-well plate.ATG_SREBP_CIS is one of 52 assay component(s) measured or calculated from the ATG_CIS assay. It is designed to make measurements of mRNA induction, a form of inducible reporter, as detected with fluorescence intensity signals by Reverse transcription polymerase chain reaction (RT-PCR) and Capillary electrophoresis technology.Data from the assay component ATG_SREBP_CIS was analyzed into 1 assay endpoint. This assay endpoint, ATG_SREBP_CIS, was analyzed with bidirectional fitting relative to DMSO as the negative control and baseline of activity. Using a type of inducible reporter, measures of mRNA for gain or loss-of-signal activity can be used to understand the reporter gene at the transcription factor-level as they relate to the gene SREBF1. Furthermore, this assay endpoint can be referred to as a primary readout, because this assay has produced multiple assay endpoints where this one serves a reporter gene function. To generalize the intended target to other relatable targets, this assay endpoint is annotated to the dna binding intended target family, where the subfamily is basic helix-loop-helix leucine zipper.
Human liver HepG2 cells are transiently transfected with multiple reporter transcription units (MRTUs) in 6-well plates using FuGene 6 reagent (Roche; 3 ml FuGene/1 mg DNA). The MRTU constructs are regulated by a cis-regulating element (promoter). […] A major difference between the CIS and TRANS system is that in CIS activities of endogenous TFs are measured, whereas the TRANS assay evaluates changes in activities of exogenous, chimeric NR-Gal4 proteins. […] At the end of 24 hour incubation, total RNA was isolated using TriZol reagent (Invitrogen). The isolated RNA is then reverse-transcribed using oligo(dT) primer and Mo-MLV reverse transcriptase (Invitrogen) with DNAse I (Ambion) treatment for 30 min. The one-tenth of the produced cDNA was amplified by PCR using Taq DNA polymerase (Invitrogen) and two reporter sequence-specific primers. The PCR products were fluorescently labeled by primer extension with 6-arboxyfluorescein (6-FAM) 5'-labeled reporter sequence-specific primer (2 min at 95 C, 20 s at 68 C and 10 min at 72 C) and these products were digested with 5U of HpaI (New England Biolabs) for 2h at 37 C. The fragments were purified using Qiaquick PCR columns (Qiagen), analyzed on an ABI 3130xL genetic analyzer (Applied Biosystems) with peak positions identified by using a set of X-rhodamine (ROX)-labeled MapMarker1000 molecular weight standards (BioVentures). The raw capillary electrophoresis data was processed using Attagraph software (Attagene).
As for `O=C(C=Cc1ccccc1)OCC=Cc1ccccc1`, the outcome was inactive. Same read-out and setting: next, `CCN(CC)c1ccc2c(C)cc(=O)oc2c1`: “inactive”; `C=CC(F)(F)C(F)(F)C(F)(F)C(F)(F)C(F)(F)C(F)(F)C(F)(F)C(F)(F)F`: “inactive”; `N=C(N)C(F)(F)C(F)(F)C(F)(F)C(F)(F)C(F)(F)C(F)(F)C(F)(F)F`: “inactive”.

On to `CCCCCCC(C)OC(=O)CCCCC(=O)OC(C)CCCCCC` (stereo not given), for which the compound was classed as inactive. Still for that read-out and setting: with `CCCCCCOC(=O)c1ccccc1O` the entry was “inactive”. On the same count and under the same terms, next, `CC/C=C\CCOC(C)=O`: “inactive”. Turning to `OCC(F)(F)C(F)(F)C(F)(F)C(F)(F)C(F)(F)C(F)F`, the compound was called inactive. Still for that read-out and setting: with `O=C(O)C(F)(OC(F)(F)C(F)(OC(F)(F)C(F)(F)C(F)(F)F)C(F)(F)F)C(F)(F)F` (stereo not given) the entry was “inactive”. Same read-out and setting: next, `COC(=O)CCC(F)(F)C(F)(F)C(F)(F)C(F)(F)F`: “inactive”; `Nc1ccc([N+](=O)[O-])cc1O`: “inactive”. Take `CCCCCCS`: the compound was classed as inactive. The same measure, in the same setting: with `CCCCCC=O` the entry was “inactive”; with `FC(F)(F)C(F)(F)C(F)(F)N(C(F)(F)C(F)(F)C(F)(F)F)C(F)(F)C(F)(F)C(F)(F)F`, “inactive”; with `CCCCCCCOC(=O)c1ccccc1C(=O)OCCCCCCC`, “inactive”. Turning to `CCc1ccc(C(c2ccc(CC)cc2)C(Cl)Cl)cc1`, the result was inactive. Take `CC(Cc1ccc(O)c(O)c1)C(C)Cc1ccc(O)c(O)c1` (stereo not given): the call was inactive. Same read-out and setting: with `Cc1cccc(N(C)C)c1` the entry was “inactive”; with `CCC(=O)OCCc1ccccc1`, “inactive”.

As to `O=C(O)C(F)(F)C(F)(F)OC(F)(F)F`, the outcome was inactive. As to `CCO[Si](CCC(F)(F)C(F)(F)C(F)(F)C(F)(F)C(F)(F)C(F)(F)F)(OCC)OCC`, the compound was called inactive. The same measure, in the same setting: with `CCCCNc1ccccc1` the entry was “inactive”; with `FC1CC(F)(F)C(F)(F)C1(F)F` (stereo not given), “inactive”. Consider `O=C(O)C(F)(F)C(F)(F)C(F)(F)C(F)(F)C(F)(F)C(F)(F)C(F)(F)C(F)(F)C(F)(F)C(F)(F)C(F)(F)C(F)(F)C(F)(F)F`, for which the result was inactive. Take `O[Si](c1ccccc1)(c1ccccc1)c1ccccc1`: the AC50 is 69.1 µM (active). In the case of `O=C(Cl)C(F)(F)C(F)(F)C(F)(F)C(F)(F)C(F)(F)C(F)(F)C(F)(F)C(F)(F)F`, the result was inactive. In the case of `CS(C)(=O)=O`, the outcome was inactive. With `FC(F)(F)C(F)(F)C(F)(F)C(F)(F)C(F)(F)C(F)(F)C(F)(F)C(F)(F)CCS`, the outcome was inactive. The same measure, in the same setting: with `O=P(O)(O)OCCC(F)(F)C(F)(F)C(F)(F)C(F)(F)C(F)(F)C(F)(F)F` the entry was “inactive”; with `CCCCCCCCCCCCCCCC[N+](C)(C)Cc1ccccc1`, “inactive”. Same read-out and setting: next, `CC(C)c1ccccc1N`: “inactive”.

`[Co]`: the compound was classed as inactive. On to `Cc1ccc(S(=O)(=O)OCC(F)(F)C(F)(F)C(F)(F)C(F)(F)C(F)(F)C(F)F)cc1`, for which the result was inactive. Consider `CNC(=S)NC`, for which the result was inactive.

As for `FC(F)(F)C(F)(F)C(F)(F)C(F)(F)C(F)(F)C(F)(F)C(F)(F)I`, the outcome was inactive. With `CCCCCCCCC(F)(F)C(F)(F)C(F)(F)C(F)(F)C(F)(F)C(F)(F)F`, the result was inactive. With `O=S(=O)(O)C(F)(F)C(F)(F)C(F)(F)C(F)(F)C(F)(F)C(F)(F)C(F)(F)F`, the concentration at half-maximal activity (AC50) is 150 µM (active) and the call was inactive.

Consider `O=C(O)C(F)(F)C(F)(F)F`, for which the outcome was inactive. Turning to `Oc1ccc(Nc2ccccc2)cc1`, the outcome was inactive.
